Bioassay records deposited in PubChem by National Center for Advancing Translational Sciences (NCATS).
The list is not random: actives were taken first. Their share in the collection is about 11%.
IMPase Li inh: cell-permeable IMPase inhibitors with lithium potentiation; AID 1457; hit rate 0.35% among 210,000; Potency, µM (doses to about 59.4 µM), for the others: at the highest dose activity, negative = IMPase inhibition, most hits filed as inhibitors; CHO-M1 cells, IP1 TR-FRET (IP-One), carbachol + lithium; active = well fitted curve in the direction sought with a large enough effect; inconclusive = small, poorly fitted or top-dose-only effect, or another doubt; inactive = no such curve, though single readings can be large; an effect the other way counts as inactive or inconclusive;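 note: IP1 builds up when IMPase is blocked and the TR-FRET signal falls; potency is the fitted concentration of half-maximal effect; plate controls were basal vehicle for no effect and high inhibitor control for full effect; nearly all actives have a fitted effect of over 50% in size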
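Readout is a homogeneous TR-FRET IP1 immunoassay (Ex 320, Em 665 and 620), where raised cytosolic IP1 lowers signal. Cells were CHO-M1 treated 30 min at 37C with test compounds plus a little lithium; AC50 values came from Hill-equation fitting.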
IMPase inh: cell-permeable inhibitors of inositol monophosphatase (IMPase); CHO-M1 cells, IP1 accumulation, HTRF TR-FRET ratio; inhibition (IP1 accumulation), % at 46.1 µM; 120,000 tested, under 10 active; AID 901; active = well fitted curve in the direction sought with a large enough effect in the signal ratio, not every such curve was filed as active; inconclusive = small, poorly fitted or top-dose-only effect, or a change in a side signal; inactive = no such curve, though single readings can be large or run the other way; the % refers to the signal ratio;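 note: cells stimulated with carbachol in lithium chloride buffer; plate controls were DMSO basal wells for no effect and reference inhibitor wells for full effect; higher means more IMPase inhibition seen as more IP1 and lower FRET ratio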
Target sequence (P97697 whole entry, looked up): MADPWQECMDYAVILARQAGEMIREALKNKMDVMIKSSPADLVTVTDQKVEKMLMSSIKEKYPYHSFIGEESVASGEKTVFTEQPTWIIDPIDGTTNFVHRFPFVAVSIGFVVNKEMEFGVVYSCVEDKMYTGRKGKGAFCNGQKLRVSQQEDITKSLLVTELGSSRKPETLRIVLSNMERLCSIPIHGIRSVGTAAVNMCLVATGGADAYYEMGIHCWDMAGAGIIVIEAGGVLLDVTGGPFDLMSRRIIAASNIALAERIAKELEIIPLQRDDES
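In this qHTS, compounds (final up to 46 uM) act on CHO-M1 cells that are then activated through the M1 receptor with carbachol, in pH 7.4 buffer containing 50 mM LiCl, for 30 min. IP1 accumulation is quantified by the IP-One immunoassay.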
ALDH1A1 inh: inhibitors of human aldehyde dehydrogenase 1A1. Purified ALDH1A1, NADH fluorescence, propionaldehyde substrate. Potency, µM (top dose mostly 75.3 µM), inactives show top-dose activity, negative = inhibition, usual class: inhibitors. hit rate 7.3% among 220,000;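 note: potency is the fitted concentration of half-maximal effect; plate controls were no enzyme wells and a reference inhibitor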
HPGD block: blocks human HPGD enzyme activity | AID 894 | Potency, µM, inactives show at the highest dose activity change, negative = inhibition, hits mostly inhibitors | hit rate 4.3% among 150,000 | purified HPGD, NADH fluorescence kinetic, PGE2 substrate | P15428; note: potency is the fitted concentration of half-maximal effect
Target sequence (P15428 whole entry, looked up): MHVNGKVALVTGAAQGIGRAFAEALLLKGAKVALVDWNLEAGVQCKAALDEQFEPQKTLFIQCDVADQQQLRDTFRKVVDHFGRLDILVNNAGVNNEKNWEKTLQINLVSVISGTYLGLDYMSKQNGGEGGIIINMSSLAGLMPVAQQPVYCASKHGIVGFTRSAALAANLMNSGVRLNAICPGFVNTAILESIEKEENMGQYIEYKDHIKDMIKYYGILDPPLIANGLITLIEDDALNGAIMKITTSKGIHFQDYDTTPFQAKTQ
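20 nM HPGD preincubated 15 min at room temperature with compound in 50 mM Tris-HCl pH 8, 0.01% Tween 20. Started with 1 mM NAD+ and 30 uM prostaglandin E2; NADH fluorescence (360/450 nm) read 5 times over 30-s intervals, last minus first.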
PNC assembly inh: perinucleolar compartment assembly inhibition | PC3M PTB-GFP, PNC prevalence imaging, 16 h; stronger effect = lower value | activity change (PNC), negative = inhibition, % at 10 µM | hit rate 3.1% among 140,000 | AID 2417;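 active = readout at or below -70, meaning at least 70% loss of cells showing the perinucleolar compartment, a nuclear body marking cancer cells; inconclusive = readout between -30 and a set limit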;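 note: plate controls were DMSO wells for no effect and camptothecin positive control wells for full effect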
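Compounds are pinned in duplicate onto adhered PC3M cells stably expressing GFP-tagged PTB and incubated 16 h at 37 C. Cells are then fixed, nuclei stained with Hoechst, and PNC-positive cells counted.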
12-hLO inh: blocks human 12-lipoxygenase activity; hit rate 0.12% among 150,000; purified 12-hLO, xylenol orange hydroperoxide absorbance; P18054; Potency, µM (titrated, usually from 57.1 µM), for the others: top-dose activity change, negative = inhibition, most hits filed as inhibitors; active = well fitted curve in the direction sought with a large enough effect; inconclusive = small, poorly fitted or top-dose-only effect, or another doubt; inactive = no such curve, though single readings can be large; an effect the other way counts as inactive or inconclusive; note: potency is the fitted concentration of half-maximal effect; nearly all actives have a fitted effect of over 55% in size
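Purified human 12hLO (150 nM final) was preincubated with compounds for 15 min at room temperature in 25 mM Hepes pH 7.0, 0.01% Triton X-100, then reacted with 40 uM arachidonic acid for 30 min. Hydroperoxide was detected with ferrous iron/xylenol orange.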
* marks the source's active call; other numbers are inactive results; u = inconclusive; x = not tested or not shown; [ ] = another dose, or the depositor's remark. Unless noted, calls come from the whole dose curve; as a rule, active = well fitted inhibition curve with a large enough effect (not every such curve was filed as active); inconclusive = small, poorly fitted or top-dose-only effect, or another doubt; inactive = no such curve, though single readings can be large or run the other way. Unless noted, % is set by controls: 0 for no effect and ±100 for the full control effect.

SMILES	IMPase Li inh	IMPase inh	ALDH1A1 inh	HPGD block	PNC assembly inh	12-hLO inh
CC1(C)CC(=O)C(C=NCCN2CCOCC2)=C(O)C1	1%[38.3 µM]	-2	u	-12%	-96*	2%
COC(=O)c1ccc(C(NC(=O)OCc2ccccc2)/C(C)=C/[C@@H](C)C(=O)NCCN2CCOCC2)cc1 (some centres undefined)	-2%	x	-5%	-7%	x	1%
CN1CCN(C(=O)/C(C#N)=C/c2ccc(F)cc2)CC1	u	x	1.8µM*	x	x	x
NC(=S)N/N=C/c1coc2c(ccc3ccccc32)c1=O	4%	1	2.2µM*	-12%	-28	-2%
O=C(CN1CCC(C(O)(c2ccccc2)c2ccccc2)CC1)Nc1cc(Cl)ccc1Cl	18%[38.3 µM]	7	u	-12%	-100*	14%
O=C(CCc1c[nH]c2ccccc12)NCC1CCCO1 (centres undefined)	10%[38.3 µM]	4	9%	14µM*	u	-2%
O=C(c1ccco1)N1CCn2cccc2C1c1ccccc1 (centres undefined)	27%	x	1.3µM*	x	x	x
S=c1[nH]nc(-c2ccco2)n1-c1ccccc1Cl	15%	x	u	x	x	x
O[C@]1(c2ccccc2)c2ccccc2NC2=NCCN21	7%	x	15%[13.5 µM]	2%	x	-3%[11.4 µM]
CCOC(=O)C1C(=O)CC(=O)CC1CC(C)SCC (centres undefined)	6%	-6	13µM*	-21%	-5	u
COc1c2c(c3c(c1CCC(=O)O)OC(C)(C)C=C3)OC(C)(C)C=C2	3%	x	20%[13.5 µM]	0%	x	7%[11.4 µM]
Cc1ccc(C2(C)NC(=O)N(CC(=O)NCCC3=CCCCC3)C2=O)cc1 (centres undefined)	28%[38.3 µM]	-1	-4%	-11%	3	-1%
O=c1c(-c2cc(F)cc(F)c2)nc2cnc(N3CCNCC3)nc2n1Cc1cccs1	7%	x	u	-16%	x	2%
Cc1ccc(NC(=S)NC(NC(=O)c2ccco2)C(Cl)(Cl)Cl)cc1 (centres undefined)	16%[38.3 µM]	18	28µM*	-23%	-6	-27%
CCc1nnc(NC(=O)CSc2nc3cccnc3n2C2CCCCC2)s1	23%[38.3 µM]	-10	2%	-9%	-30	-7%
O=c1oc2ccc3ccccc3c2cc1-c1nnc(Nc2ccc(Cl)cc2Cl)s1	x	1	x	x	x	x
Cc1cc(C)n2c(SCC(=O)Nc3c(C)n(C)n(-c4ccccc4)c3=O)nnc2n1	12%[38.3 µM]	4	15%	-8%	u	1%
C=CCn1c(SCC(=O)c2cccs2)nc2sc(C)cc2c1=O	47%[38.3 µM]	-1	11µM*	u	-18	-6%
Cc1c(Cl)ccc2c1NC(=O)[C@]21[C@@H]2C(=O)N(Cc3ccccc3)C(=O)[C@@H]2[C@@H]2CCCN21	7%[38.3 µM]	-8	2.8µM*	-27%	-127*	-29%
CN(C)c1ccc(C(CNS(=O)(=O)c2ccc(F)cc2)c2c[nH]c3ccccc23)cc1 (centres undefined)	15%	x	u	-6%	u	1%
CC(C)(C)c1ccccc1OCCCCCn1ccnc1	13%	x	u	x	x	x
CN(CC(=O)NCc1ccccn1)S(=O)(=O)c1ccc(Br)cc1	3%	x	8%	x	x	x
CCCCC#Cc1nc(N)c2ncn([C@@H]3O[C@H](C(=O)NCC)[C@@H](O)[C@H]3O)c2n1	5%	x	7.9µM*	-7%	x	x
O=C(N/N=C/c1cccc([N+](=O)[O-])c1)c1ccc2nc[nH]c2c1	36%[38.3 µM]	-8	11µM*	-23%	u	5%
O=C(N/N=C/c1ccc(OCC(=O)N2CCCCC2)cc1)c1ccccc1O	4%	10	-6%	22µM*	-9	-4%
CNC(=O)C1=C(C)n2c(nc3ccccc32)NC1c1ccc(OC)cc1 (centres undefined)	-5%	x	-2%	-4%	-114*	-6%
COc1ccc(NC(=O)c2nc3nc(C)cc(C(F)F)n3n2)c(C)c1	x	3	x	x	x	x
Oc1ccc2ccccc2c1/C=N/n1cnnc1	6%	-6	3%	-3%	24	-1%
O=C(Nc1ccc2nc(-c3ccco3)[nH]c2c1)c1ccco1	-6%[38.3 µM]	4	u	-26%	28	5%
FC(F)(F)c1nc(=S)c2ccccc2[nH]1	3.2µM*	x	8.9µM*	x	x	x
